Compound activity deposited in PubChem BioAssay by National Center for Advancing Translational Sciences (NCATS).
ATXN2 expr inh: reduces ATXN2 reporter expression in HEK-293 cells; HEK-293 ATXN2-luciferase reporter, luminescence, 24 h; Potency, µM (highest dose often 57 µM), without a hit: at the top dose activity change, negative = inhibition, usual class: inhibitors; actives 0.72% (n = 360,000); also: % is scaled to controls: 0 for no effect and ±100 for the full control effect; nearly all actives have a fitted effect of over 55% in size
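qHTS (up to 57 uM final) was run with 24 h compound exposure of reporter cells at 37 °C. Each well was multiplexed: SteadyGlo luminescence measured ATXN2-luciferase expression after a fluorogenic Gly-Phe-AFC viability readout (25 uM final).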
HT1080NT lethal: kills 2HG-producing HT-1080-NT fibrosarcoma cells; HT-1080-NT fibrosarcoma viability, CellTiter-Glo ATP luminescence, 48 h; Potency, µM (highest dose often 46.1 µM), for the others: top-dose activity, negative = less viability, actives largely listed as cytotoxic; actives 1.6% (n = 360,000); AID 686970;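 also: NT is the 2HG producing partner of a matched IDH1 knockdown line; 0% = DMSO-treated cells and -100% = media-only wells without cells; nearly all actives have a fitted effect of over 55% in size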
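Compounds were tested in concentration-response format on HT-1080-NT cells for 48 hours at 37 degrees C. Cell viability came from CellTiter-Glo luminescence; curves were classified by r2, response magnitude and activity.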
ATXN viability: viability counter-screen for ATXN expression inhibitors; S2 cells (HEK-293 line with an ATXN2-luciferase reporter) viability, CellTiter-Fluor protease fluorescence, 24 h; Potency, µM (doses to about 56.7 µM), most hits filed as cytotoxic; actives 0.49% (n = 400,000); AID 651635; also: nearly all actives have a fitted effect of over 40% in size
KB-V1 MDR tox: KB-V1 MDR subline cytotoxicity; KB-V1 MDR cells viability, CellTiter-Glo, 72 h; Potency, µM (top dose mostly 46.1 µM), actives largely listed as cytotoxic; actives 3.4% (n = 400,000); also: % is scaled to controls: 0 for no effect and ±100 for the full control effect; nearly all actives have a fitted effect of over 60% in size
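Cells of the MDR subline KB-V1 are plated, dosed with compound at multiple concentrations, and incubated 72 h at 37 degrees C; CellTiter-Glo is then added and luminescence read after 10 min.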
HT1080 IDH1KD tx: kills HT-1080 cells with IDH1 knockdown; HT-1080 IDH1 knockdown viability, ATP luminescence, 48 h; Potency, µM (highest dose often 46.1 µM), without a hit: at the top dose activity, negative = toxicity, actives largely listed as cytotoxic; actives 2% (n = 360,000); AID 686971;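 also: 0% = DMSO wells and -100% = cell-free medium wells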
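HT-1080-IDH1KD cells (IDH1 knocked down), 750/well in RPMI with 5% FBS, treated with compound 48 h at 37 degrees C. Viability by CellTiter-Glo luminescence, normalised to DMSO and no-cell wells; concentration-response curves classed.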
KB-3-1 tox: KB-3-1 parental cell cytotoxicity. KB-3-1 viability, CellTiter-Glo ATP luminescence, 72 h. Potency, µM (titrated, usually from 46.1 µM), most hits filed as cytotoxic. actives 1.4% (n = 400,000). AID 1347075; also: % is scaled to controls: 0 for no effect and ±100 for the full control effect; nearly all actives have a fitted effect of over 60% in size
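72 h, 37 °C compound treatment of KB-3-1 parental cells; CellTiter-Glo added, 10 min, luminescence read. Data corrected against DMSO-only plates and normalized before curve fitting.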
* = called active by the depositor; i = inactive; ? = inconclusive; / = not tested or not shown. In the library only some 6.2% were active in any assay of this set; here they are far more common. Calls follow the shape of the dose curve; as a rule, active = well fitted curve in the direction sought with a large enough effect; inconclusive = small, poorly fitted or top-dose-only effect, or another doubt; inactive = no such curve, though single readings can be large; an effect the other way counts as inactive or inconclusive. Potency is read from the fitted curve at half-maximal effect.

SMILES | ATXN2 expr inh | HT1080NT lethal | ATXN viability | KB-V1 MDR tox | HT1080 IDH1KD tx | KB-3-1 tox
COc1cccc(C(=O)n2nc(-c3ccco3)nc2NCc2cccs2)c1 | 21% | / | i | i | / | i
O=C1[C@@H]2Cc3c([nH]c4ccccc34)C(c3cccc(Br)c3)N2C(=O)CN1C1CCN(Cc2ccccc2)CC1 (some centres undefined) | ? | ? | ? | i | 23µM* | ?
Cc1cc(SC(C)C(=O)Nc2ncc(Cl)cc2Cl)nc2ccccc12 (centres undefined) | 46% | 0% | i | 18µM* | -5% | i
COc1cccc(-c2cc3c(c(OC)c2)OCCN(Cc2cccn2-c2ccccn2)C3)c1 | / | / | i | / | / | /
COc1ccc(/C=C/C(=O)c2c(C)nc3ccccn23)cc1 | -5% | 16% | ? | ? | 16% | i
COc1ccc(Cn2c(=O)[nH]c3cc(C(=O)N4CCN(c5ccccc5OC)CC4)ccc3c2=O)cc1 | -21% | ? | i | ? | -19% | 21µM*
CC(C)C1N=C(c2ccc3c(c2)OCO3)CC(c2ccccc2O)N1 (centres undefined) | ? | ? | 28µM* | ? | ? | ?
CC1(C(=O)Nc2cccc3cccnc23)CCN1Cc1cccc2c1OCO2 (centres undefined) | 6.3µM* | 6.5µM* | 14µM* | ? | ? | ?
CC1=C(C(=O)N(C(C)C)C(C)C)CC(CC(=O)NC(c2ccccc2)c2ccccc2)C(=O)N1CCC1=CCCCC1 (centres undefined) | 0% | ? | / | ? | ? | ?
COc1ccc(-c2cn(-c3ccc(SC(F)F)cc3)c3[n+]2CCC3)cc1OC | -16% | 10% | i | i | 4% | i
CCCN(CCC)C(=O)c1cc(-c2ccc3c(c2)OCO3)nc2ccccc12 | -2% | -13% | i | 18µM* | -29% | i
O=C(Nc1nnc(S(=O)(=O)N2CCCc3ccccc32)s1)c1ccccc1Br | 3% | / | i | i | / | i
Cc1ccc(OCC(=O)N(C)CC(=O)Nc2ccccc2Cl)c([N+](=O)[O-])n1 | 2% | -2% | i | 18µM* | -23% | i
COc1ccc2nc(C)cc(N/N=C/c3ccccc3)c2c1 | ? | -3% | / | 21µM* | 0% | i
Cc1ccc(Cc2c(C)nc3nc(SCC(=O)NCCC(C)C)nn3c2C)cc1 | -15% | / | i | i | / | i
CCc1ccccc1NC(=O)CSc1nnc(COc2ccccc2Cl)o1 | 2% | / | i | i | / | i
COc1ccc(-c2nnc3sc(-c4ccco4)nn23)cc1OC | -12% | 9% | i | 2.1µM* | 0% | ?
COc1cc(NC(=O)c2ccc(S(=O)(=O)N(C)c3ccccc3OC)cc2)cc(OC)c1 | -18% | -22% | i | i | -1% | i
Cc1cc(NCCCN2CCOCC2)n2ncc(-c3ccccc3)c2n1 | 48% | -18% | ? | i | -19% | i
Clc1ccc2c(c1)[C@H]1OCC[C@H]1[C@@H](c1ccco1)N2 | 45% | -4% | i | i | -8% | i
COc1ccc(C(CNC(=O)c2cccc(NC(=O)c3cccs3)c2)N2CCCC2)cc1 (centres undefined) | -5% | -5% | ? | 21µM* | -9% | i
Cn1c(SCCOc2ccccc2)nnc1-c1ccc(NC(=O)CCc2ccccc2)cc1 | / | / | / | i | / | i
CCN(CC)S(=O)(=O)c1ccc2c(c1)c(=O)c(C(=O)N1CCN(c3cc(Cl)ccc3C)CC1)cn2C | 4% | / | i | i | / | i
O=C(CCl)Nc1cc(SCC(O)CO)cc([N+](=O)[O-])c1 (centres undefined) | 4µM* | 1.8µM* | 8.9µM* | ? | 1.6µM* | 5.8µM*
O=S1(=O)C=C(SCc2ccccc2)Nc2ccccc21 | 17% | -10% | i | 18µM* | -5% | ?
